Rows were chosen to be rich in hits. Some 7.8% of all compounds tested hit in one or more screens of this group.
LASV entry inh: blocks Lassa virus binding to or entry into cells; Potency, µM (top dose mostly 37.9 µM), inactives show top-dose activity change, negative = inhibition, usual class: inhibitors; hit rate 1.2% among 300,000; Lassa virus pseudotype entry inhibition, cell reporter; calls by dose curve; tested in HEK293 cells; also: potency is read from the fitted curve at half-maximal effect; nearly all actives have a fitted effect of over 50% in size
VACV Venus inh: vaccinia inhibition (Venus reporter); Vaccinia virus Venus reporter expression, fluorescence; Potency, µM (top dose mostly 36.5 µM), without a hit: at the top dose activity change, negative = inhibition, most hits filed as inhibitors; hit rate 0.46% among 330,000; calls by dose curve; tested in A549 cells; also: potency is read from the fitted curve at half-maximal effect; nearly all actives have a fitted effect of over 30% in size
MARV entry inh: Marburg virus entry inhibition | Marburg virus pseudotyped entry inhibition, cell reporter | Potency, µM (highest dose often 37.8 µM), for inactives: at the top dose activity change, negative = inhibition, hits mostly inhibitors | hit rate 1.8% among 300,000 | AID 540276; calls by dose curve; tested in HEK293 cells; also: potency is read from the fitted curve at half-maximal effect
HCMV inh: inhibitors of human cytomegalovirus | activity change, negative = inhibition, % at 57.5 µM | HFF cells, HCMV-luciferase reporter, 72 h; hits give low values | hit rate 4.5% among 410,000; in the data active = activity change below about -60%; inconclusive = no clear call, values can overlap the other calls; inactive = above about -39%
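Human foreskin fibroblasts infected with luciferase-reporter HCMV at MOI 1 PFU/cell, compounds at two doses. Luciferase measured 72 h post infection; normalized to buffer-only basal and Salinomycin (10uM) controls.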
HCV inhibitor: inhibitors of hepatitis C virus infection | Huh7.5.1 HCVcc-Cre infection, luciferase reporter, 44 h | Potency, µM (doses to about 41.8 µM), for the others: at the top dose activity change, negative = inhibition, hits mostly inhibitors | hit rate 3.4% among 340,000 | AID 651820; active = well fitted inhibition curve with a large enough effect; inconclusive = small, poorly fitted or top-dose-only effect, or another doubt; inactive = no such curve, though single readings can be large or run the other way; also: potency is read from the fitted curve at half-maximal effect
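Luciferase read-out (15 sec integration) after a 15 min room-temperature substrate step quantifies HCVcc-Cre infection. Cells, 1,000 per well, had compound added 4 h post-plating, then virus at ~0.5 moi, and were cultured 44 h.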
Vaccinia mCherry: inhibitors of vaccinia virus infection (mCherry reporter signal); Vaccinia virus mCherry reporter infection, fluorescence; hit rate 0.63% among 310,000; AID 720579; Potency, µM (highest dose often 36.5 µM), without a hit: at the highest dose activity change, negative = inhibition, usual class: inhibitors; calls by dose curve; tested in A549 cells; also: potency is read from the fitted curve at half-maximal effect; nearly all actives have a fitted effect of over 35% in size
The depositor's hits bear a star; i = inactive; ? = inconclusive; · = no result given; [ ] = dose if it differs, or a comment. % is scaled to controls: 0 for no effect and ±100 for the full control effect.

SMILES	LASV entry inh	VACV Venus inh	MARV entry inh	HCMV inh	HCV inhibitor	Vaccinia mCherry
C/C(=N\NC(=O)c1cc(C2CC2)nc2ccccc12)c1ccc(C)s1	0.8%	?	?	-4.0	-5.9%	?
Cc1onc(-c2c(Cl)cccc2Cl)c1C(=O)N/N=C(\N)COc1ccc(Cl)cc1	-1.9%	·	?	-78.1*	2.82µM*	·
O=S(=O)(c1ccc(Cl)cc1)N1CCN(C(=S)Nc2ccc(F)c(Cl)c2)CC1	?	?	?	-61.8*	-1.2%	-20.4%
CCc1ccc(-c2cc(C)no2)cc1S(=O)(=O)N1CCN(c2ccccn2)CC1	-28.3%[46.1 µM]	-1.8%	?	0.0	?	-6.6%
Cc1nn(CCC(=O)N2CCN(c3ccccc3F)CC2)c(C)c1S(=O)(=O)N1CCCC1	3.8%[46.1 µM]	-14.7%	·	-33.6	·	i
Cc1cc2c(cc3c(SCC(=O)Nc4cccc(Cl)c4C)nnc(C)n32)o1	17.9%[46.1 µM]	-10.6%	·	1.9	·	-6.4%
O=[N+]([O-])c1ccc(Sc2nc3ccccc3o2)c([N+](=O)[O-])c1	-26.8%[14.3 µM]	?	16.4µM*	-107.0*	·	?
COc1ccc(CNC(=O)c2sc(=O)n(Cc3cc(Cl)ccc3OC)c2C)cc1	·	-2.1%	·	?	·	11.9%
Cc1ccc(NC(=O)Cn2c(=O)n(-c3ccc(C)cc3)c(=O)c3ccc(C(=O)NCc4ccccc4Cl)cc32)cc1	?	?	2.2%[46.1 µM]	-60.2*	·	?
Oc1c(C(c2ccccn2)N2CCC(Cc3ccccc3)CC2)cc(Cl)c2cccnc12 (stereo not given)	?	?	?	-89.5*	17.8µM*	?
O=C(c1sc2ccccc2c1Cl)N1CCN(c2ncccn2)CC1	7.6%	·	4.4%	-62.5*	-2.7%	·
CCOc1ccc(NC(=O)Cn2cc(C(=O)c3ccc(F)cc3)c(=O)c3cc4c(cc32)OCO4)cc1	8.4%[46.1 µM]	-26.5%	-17.1%[46.1 µM]	70.1	·	-18.7%
COc1ccc(-c2nc(CCNC(=O)c3cccs3)cs2)cc1OC	?	-9.1%	·	-84.2*	·	-13.3%
CCn1c2ccccc2c2cc(NC(=O)c3ccc(C)c([N+](=O)[O-])c3)ccc21	?	2.0%	-19.0%	0.8	?	-1.7%
COc1ccc(C(=O)/C=C/c2cn(CC(O)CN3CCOCC3)c3ccccc23)cc1 (stereo not given)	-18.3%	-26.6%	?	·	?	-18.0%
Cn1ccsc1=NC(=O)c1ccc([N+](=O)[O-])o1	·	·	·	-91.1*	?	·
CC(=O)Nc1ccc(CN(C)c2c(C)nc3ccc(C(=O)NC4CCN(Cc5ccccc5)CC4)cn23)cc1	·	-21.6%	·	-97.1*	·	-0.2%
Cc1ccc(NC(=O)c2ccc(=O)[nH]n2)cc1C	24.0%[46.1 µM]	5.9%	?	1.5	-2.6%	-14.4%
COc1cccc(-c2nc(SCC(=O)Nc3ccc4c(c3)OCO4)c(-c3ccccc3)[nH]2)c1	?	-15.5%	-29.8%[46.1 µM]	?	·	-16.2%
COc1ccc(Nc2nnc(SCC(=O)NC(=O)Nc3ccc4c(c3)OCCO4)s2)cc1	·	·	·	-22.3	11.2µM*	·
COC(=O)CCN(C(=O)C1CCN(S(=O)(=O)c2c(C)noc2/C=C/c2ccccc2F)CC1)c1ccccc1	3.3%[46.1 µM]	-9.7%[7.34 µM]	·	7.5	·	-8.4%[7.34 µM]
CCN(CCCNS(=O)(=O)c1cc(-c2cc(C)no2)ccc1C)Cc1ccccc1	·	·	·	?	12.6µM*	·
O=C(O)c1ccc(/C=C(\c2nc3ccccc3[nH]2)c2nc3ccccc3s2)cc1	18.7%	-16.8%	?	-30.6	27.1%	?
Cc1nn(Cc2c(F)c(F)c(F)c(F)c2F)c(C)c1NC(=O)c1ccc(COc2ccc(Cl)cc2Cl)o1	?	?	?	-81.3*	7.08µM*	?
C[n+]1cc2c3c(ccc2c2ccc4cc5c(cc4c21)OCO5)OCO3	·	10µM*	0.891µM*	-97.9*	·	11.2µM*
Cc1cccc(CNCCc2c[nH]c3ccccc23)c1	?	-28.6%	10µM*	-99.2*	?	?
CCN(C)C(=O)C1=COC2=NC(=O)N(Cc3ccccc3C(F)(F)F)CCN12	·	·	·	-2.0	·	·
COc1cccc(NC(=O)Nc2cccn(Cc3ccc(C)cc3)c2=O)c1	?	·	?	?	11.2µM*	·
